Assay results reported in the supplement of paper PMC11732987, “Enantioselective OTUD7B fragment discovery through chemoproteomics screening and high-throughput optimisation” (Communications Chemistry, 2025).

How the values were obtained:
Experiment in all cases: log2 ratio of Biotin-Ahx-Ub-VS probe labelling (fragment/DMSO); higher = less target engagement (more negative = stronger competition), active = hit call of the paper (q ≤ 0.05, log2 ratio ≤ -1)
Settings in all cases: compound concentration: 200 uM; treatment time: 3 h
USP34 = USP34 (UniProt Q70CQ2)
Procedure, shortened: (§1)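 Average log2 ratios of fragment over vehicle were obtained by unpaired t-test from global-median-normalised Spectronaut label-free quantities. Proteins with ≥2 unique peptides were included. HEK293T lysate (495 µg per sample) was treated in triplicate with fragment at 200 µM or vehicle for 3 h, then with Biotin-Ahx-Ub-VS at 0.5 µM final for 1 h, and labelled DUBs were NeutrAvidin-enriched and run by diaPASEF LC-MS/MS.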

USP36 = molecular target: T1, USP36 (UniProt Q9P275)
T1 sequence (whole entry): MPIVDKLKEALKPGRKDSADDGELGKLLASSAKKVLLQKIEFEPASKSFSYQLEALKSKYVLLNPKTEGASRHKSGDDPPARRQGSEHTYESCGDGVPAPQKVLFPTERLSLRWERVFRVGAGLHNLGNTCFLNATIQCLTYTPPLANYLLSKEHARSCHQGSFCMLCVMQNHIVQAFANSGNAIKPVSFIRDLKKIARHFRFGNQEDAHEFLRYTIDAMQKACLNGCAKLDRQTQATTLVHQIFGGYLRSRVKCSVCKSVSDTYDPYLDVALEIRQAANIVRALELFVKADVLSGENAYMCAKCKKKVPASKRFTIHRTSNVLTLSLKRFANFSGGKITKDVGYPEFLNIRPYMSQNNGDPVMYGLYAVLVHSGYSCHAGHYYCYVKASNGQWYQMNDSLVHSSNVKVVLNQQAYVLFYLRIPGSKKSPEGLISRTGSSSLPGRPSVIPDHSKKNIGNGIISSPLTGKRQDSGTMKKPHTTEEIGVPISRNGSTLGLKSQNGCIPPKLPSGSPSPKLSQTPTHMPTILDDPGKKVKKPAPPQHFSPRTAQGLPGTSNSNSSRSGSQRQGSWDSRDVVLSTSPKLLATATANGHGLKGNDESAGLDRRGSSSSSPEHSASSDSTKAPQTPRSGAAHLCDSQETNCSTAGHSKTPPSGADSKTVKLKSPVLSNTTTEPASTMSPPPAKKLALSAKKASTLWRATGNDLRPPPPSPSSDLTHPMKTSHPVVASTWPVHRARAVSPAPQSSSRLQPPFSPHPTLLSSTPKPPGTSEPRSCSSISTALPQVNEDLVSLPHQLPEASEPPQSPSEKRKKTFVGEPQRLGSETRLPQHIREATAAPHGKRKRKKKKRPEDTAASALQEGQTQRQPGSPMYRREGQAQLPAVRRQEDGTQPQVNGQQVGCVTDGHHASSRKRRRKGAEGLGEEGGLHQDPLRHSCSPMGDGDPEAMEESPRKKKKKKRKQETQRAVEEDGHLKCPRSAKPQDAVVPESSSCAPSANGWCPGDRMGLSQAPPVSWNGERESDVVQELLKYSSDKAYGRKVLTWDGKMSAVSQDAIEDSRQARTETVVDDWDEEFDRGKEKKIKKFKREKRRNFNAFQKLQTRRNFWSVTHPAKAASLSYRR
Procedure, shortened: as §1

USP38 = molecular target: T2, USP38 (UniProt Q8NB14)
T2 sequence (whole entry): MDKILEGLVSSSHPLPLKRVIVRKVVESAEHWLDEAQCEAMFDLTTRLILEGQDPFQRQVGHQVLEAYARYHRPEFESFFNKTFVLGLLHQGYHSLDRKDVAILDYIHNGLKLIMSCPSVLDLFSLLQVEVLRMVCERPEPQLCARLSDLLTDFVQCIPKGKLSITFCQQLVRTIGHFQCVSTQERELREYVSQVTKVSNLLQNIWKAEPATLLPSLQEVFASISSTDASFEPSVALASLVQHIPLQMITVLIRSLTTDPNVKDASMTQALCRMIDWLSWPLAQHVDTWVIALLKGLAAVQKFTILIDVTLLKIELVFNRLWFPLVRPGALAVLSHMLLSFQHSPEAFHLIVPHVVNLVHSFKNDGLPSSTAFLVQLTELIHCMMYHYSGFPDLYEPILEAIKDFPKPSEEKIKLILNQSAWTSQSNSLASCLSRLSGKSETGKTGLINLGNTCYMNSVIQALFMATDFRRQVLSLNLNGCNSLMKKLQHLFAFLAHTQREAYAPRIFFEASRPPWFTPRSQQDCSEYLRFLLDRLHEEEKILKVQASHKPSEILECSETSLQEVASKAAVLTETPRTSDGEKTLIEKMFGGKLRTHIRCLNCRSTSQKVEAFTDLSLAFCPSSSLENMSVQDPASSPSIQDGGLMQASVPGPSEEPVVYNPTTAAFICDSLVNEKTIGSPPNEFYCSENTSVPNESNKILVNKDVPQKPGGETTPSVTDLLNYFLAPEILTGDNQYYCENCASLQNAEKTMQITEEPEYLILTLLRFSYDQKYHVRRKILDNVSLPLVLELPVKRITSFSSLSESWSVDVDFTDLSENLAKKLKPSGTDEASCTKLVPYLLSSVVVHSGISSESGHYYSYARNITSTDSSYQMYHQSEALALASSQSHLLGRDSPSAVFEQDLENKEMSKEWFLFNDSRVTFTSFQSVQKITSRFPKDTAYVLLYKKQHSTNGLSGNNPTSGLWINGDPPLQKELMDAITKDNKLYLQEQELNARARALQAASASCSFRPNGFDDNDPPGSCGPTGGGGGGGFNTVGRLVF
Procedure, shortened: as §1

USP39 = molecular target: T3, USP39 (UniProt Q53GS9)
T3 sequence (whole entry): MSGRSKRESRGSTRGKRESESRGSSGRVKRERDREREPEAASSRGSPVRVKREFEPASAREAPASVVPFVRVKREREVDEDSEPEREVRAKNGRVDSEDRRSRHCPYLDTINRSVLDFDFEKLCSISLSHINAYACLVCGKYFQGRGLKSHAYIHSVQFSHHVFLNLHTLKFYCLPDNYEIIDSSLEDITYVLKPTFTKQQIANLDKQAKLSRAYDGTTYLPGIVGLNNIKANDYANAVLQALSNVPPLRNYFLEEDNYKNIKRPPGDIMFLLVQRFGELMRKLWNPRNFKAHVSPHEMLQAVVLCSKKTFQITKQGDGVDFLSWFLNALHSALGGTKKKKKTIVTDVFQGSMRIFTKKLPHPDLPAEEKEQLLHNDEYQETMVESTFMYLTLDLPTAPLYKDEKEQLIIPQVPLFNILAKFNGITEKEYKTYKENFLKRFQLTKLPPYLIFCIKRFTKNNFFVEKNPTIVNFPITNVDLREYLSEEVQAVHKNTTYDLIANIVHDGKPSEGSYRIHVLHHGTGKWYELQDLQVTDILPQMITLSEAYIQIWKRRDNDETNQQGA
Procedure, shortened: as §1

USP4 = molecular target: T4, USP4 (UniProt Q13107)
T4 sequence (whole entry): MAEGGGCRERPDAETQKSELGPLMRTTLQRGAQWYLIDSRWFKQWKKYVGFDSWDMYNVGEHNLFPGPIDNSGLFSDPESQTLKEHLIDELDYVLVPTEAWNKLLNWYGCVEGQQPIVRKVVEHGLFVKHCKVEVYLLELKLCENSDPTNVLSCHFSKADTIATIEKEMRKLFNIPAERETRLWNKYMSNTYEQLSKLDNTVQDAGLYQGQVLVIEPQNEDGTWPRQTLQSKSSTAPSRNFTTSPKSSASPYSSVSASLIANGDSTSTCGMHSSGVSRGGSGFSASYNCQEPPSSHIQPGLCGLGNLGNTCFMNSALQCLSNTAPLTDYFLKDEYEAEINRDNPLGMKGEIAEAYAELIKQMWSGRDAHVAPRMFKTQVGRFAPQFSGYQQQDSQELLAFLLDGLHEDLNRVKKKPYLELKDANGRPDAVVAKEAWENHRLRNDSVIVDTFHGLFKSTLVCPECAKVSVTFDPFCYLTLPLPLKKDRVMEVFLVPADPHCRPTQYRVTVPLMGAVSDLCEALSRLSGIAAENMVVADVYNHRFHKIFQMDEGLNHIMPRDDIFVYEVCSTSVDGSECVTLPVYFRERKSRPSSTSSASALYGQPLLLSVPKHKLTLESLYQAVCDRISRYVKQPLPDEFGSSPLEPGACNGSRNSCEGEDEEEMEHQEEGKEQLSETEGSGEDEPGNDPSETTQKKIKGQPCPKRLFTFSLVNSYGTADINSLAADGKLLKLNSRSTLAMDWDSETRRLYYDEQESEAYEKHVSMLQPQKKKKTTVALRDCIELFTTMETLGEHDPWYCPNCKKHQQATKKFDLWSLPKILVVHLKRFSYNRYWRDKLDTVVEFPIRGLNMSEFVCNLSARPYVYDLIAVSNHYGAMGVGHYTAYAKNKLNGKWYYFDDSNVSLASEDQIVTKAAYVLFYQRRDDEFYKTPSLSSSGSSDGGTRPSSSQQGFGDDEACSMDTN
Procedure, shortened: as §1

Measured: log2 ratio of Biotin-Ahx-Ub-VS probe labelling

Chain of USP34 (Q70CQ2 whole entry, the tested form may be a part): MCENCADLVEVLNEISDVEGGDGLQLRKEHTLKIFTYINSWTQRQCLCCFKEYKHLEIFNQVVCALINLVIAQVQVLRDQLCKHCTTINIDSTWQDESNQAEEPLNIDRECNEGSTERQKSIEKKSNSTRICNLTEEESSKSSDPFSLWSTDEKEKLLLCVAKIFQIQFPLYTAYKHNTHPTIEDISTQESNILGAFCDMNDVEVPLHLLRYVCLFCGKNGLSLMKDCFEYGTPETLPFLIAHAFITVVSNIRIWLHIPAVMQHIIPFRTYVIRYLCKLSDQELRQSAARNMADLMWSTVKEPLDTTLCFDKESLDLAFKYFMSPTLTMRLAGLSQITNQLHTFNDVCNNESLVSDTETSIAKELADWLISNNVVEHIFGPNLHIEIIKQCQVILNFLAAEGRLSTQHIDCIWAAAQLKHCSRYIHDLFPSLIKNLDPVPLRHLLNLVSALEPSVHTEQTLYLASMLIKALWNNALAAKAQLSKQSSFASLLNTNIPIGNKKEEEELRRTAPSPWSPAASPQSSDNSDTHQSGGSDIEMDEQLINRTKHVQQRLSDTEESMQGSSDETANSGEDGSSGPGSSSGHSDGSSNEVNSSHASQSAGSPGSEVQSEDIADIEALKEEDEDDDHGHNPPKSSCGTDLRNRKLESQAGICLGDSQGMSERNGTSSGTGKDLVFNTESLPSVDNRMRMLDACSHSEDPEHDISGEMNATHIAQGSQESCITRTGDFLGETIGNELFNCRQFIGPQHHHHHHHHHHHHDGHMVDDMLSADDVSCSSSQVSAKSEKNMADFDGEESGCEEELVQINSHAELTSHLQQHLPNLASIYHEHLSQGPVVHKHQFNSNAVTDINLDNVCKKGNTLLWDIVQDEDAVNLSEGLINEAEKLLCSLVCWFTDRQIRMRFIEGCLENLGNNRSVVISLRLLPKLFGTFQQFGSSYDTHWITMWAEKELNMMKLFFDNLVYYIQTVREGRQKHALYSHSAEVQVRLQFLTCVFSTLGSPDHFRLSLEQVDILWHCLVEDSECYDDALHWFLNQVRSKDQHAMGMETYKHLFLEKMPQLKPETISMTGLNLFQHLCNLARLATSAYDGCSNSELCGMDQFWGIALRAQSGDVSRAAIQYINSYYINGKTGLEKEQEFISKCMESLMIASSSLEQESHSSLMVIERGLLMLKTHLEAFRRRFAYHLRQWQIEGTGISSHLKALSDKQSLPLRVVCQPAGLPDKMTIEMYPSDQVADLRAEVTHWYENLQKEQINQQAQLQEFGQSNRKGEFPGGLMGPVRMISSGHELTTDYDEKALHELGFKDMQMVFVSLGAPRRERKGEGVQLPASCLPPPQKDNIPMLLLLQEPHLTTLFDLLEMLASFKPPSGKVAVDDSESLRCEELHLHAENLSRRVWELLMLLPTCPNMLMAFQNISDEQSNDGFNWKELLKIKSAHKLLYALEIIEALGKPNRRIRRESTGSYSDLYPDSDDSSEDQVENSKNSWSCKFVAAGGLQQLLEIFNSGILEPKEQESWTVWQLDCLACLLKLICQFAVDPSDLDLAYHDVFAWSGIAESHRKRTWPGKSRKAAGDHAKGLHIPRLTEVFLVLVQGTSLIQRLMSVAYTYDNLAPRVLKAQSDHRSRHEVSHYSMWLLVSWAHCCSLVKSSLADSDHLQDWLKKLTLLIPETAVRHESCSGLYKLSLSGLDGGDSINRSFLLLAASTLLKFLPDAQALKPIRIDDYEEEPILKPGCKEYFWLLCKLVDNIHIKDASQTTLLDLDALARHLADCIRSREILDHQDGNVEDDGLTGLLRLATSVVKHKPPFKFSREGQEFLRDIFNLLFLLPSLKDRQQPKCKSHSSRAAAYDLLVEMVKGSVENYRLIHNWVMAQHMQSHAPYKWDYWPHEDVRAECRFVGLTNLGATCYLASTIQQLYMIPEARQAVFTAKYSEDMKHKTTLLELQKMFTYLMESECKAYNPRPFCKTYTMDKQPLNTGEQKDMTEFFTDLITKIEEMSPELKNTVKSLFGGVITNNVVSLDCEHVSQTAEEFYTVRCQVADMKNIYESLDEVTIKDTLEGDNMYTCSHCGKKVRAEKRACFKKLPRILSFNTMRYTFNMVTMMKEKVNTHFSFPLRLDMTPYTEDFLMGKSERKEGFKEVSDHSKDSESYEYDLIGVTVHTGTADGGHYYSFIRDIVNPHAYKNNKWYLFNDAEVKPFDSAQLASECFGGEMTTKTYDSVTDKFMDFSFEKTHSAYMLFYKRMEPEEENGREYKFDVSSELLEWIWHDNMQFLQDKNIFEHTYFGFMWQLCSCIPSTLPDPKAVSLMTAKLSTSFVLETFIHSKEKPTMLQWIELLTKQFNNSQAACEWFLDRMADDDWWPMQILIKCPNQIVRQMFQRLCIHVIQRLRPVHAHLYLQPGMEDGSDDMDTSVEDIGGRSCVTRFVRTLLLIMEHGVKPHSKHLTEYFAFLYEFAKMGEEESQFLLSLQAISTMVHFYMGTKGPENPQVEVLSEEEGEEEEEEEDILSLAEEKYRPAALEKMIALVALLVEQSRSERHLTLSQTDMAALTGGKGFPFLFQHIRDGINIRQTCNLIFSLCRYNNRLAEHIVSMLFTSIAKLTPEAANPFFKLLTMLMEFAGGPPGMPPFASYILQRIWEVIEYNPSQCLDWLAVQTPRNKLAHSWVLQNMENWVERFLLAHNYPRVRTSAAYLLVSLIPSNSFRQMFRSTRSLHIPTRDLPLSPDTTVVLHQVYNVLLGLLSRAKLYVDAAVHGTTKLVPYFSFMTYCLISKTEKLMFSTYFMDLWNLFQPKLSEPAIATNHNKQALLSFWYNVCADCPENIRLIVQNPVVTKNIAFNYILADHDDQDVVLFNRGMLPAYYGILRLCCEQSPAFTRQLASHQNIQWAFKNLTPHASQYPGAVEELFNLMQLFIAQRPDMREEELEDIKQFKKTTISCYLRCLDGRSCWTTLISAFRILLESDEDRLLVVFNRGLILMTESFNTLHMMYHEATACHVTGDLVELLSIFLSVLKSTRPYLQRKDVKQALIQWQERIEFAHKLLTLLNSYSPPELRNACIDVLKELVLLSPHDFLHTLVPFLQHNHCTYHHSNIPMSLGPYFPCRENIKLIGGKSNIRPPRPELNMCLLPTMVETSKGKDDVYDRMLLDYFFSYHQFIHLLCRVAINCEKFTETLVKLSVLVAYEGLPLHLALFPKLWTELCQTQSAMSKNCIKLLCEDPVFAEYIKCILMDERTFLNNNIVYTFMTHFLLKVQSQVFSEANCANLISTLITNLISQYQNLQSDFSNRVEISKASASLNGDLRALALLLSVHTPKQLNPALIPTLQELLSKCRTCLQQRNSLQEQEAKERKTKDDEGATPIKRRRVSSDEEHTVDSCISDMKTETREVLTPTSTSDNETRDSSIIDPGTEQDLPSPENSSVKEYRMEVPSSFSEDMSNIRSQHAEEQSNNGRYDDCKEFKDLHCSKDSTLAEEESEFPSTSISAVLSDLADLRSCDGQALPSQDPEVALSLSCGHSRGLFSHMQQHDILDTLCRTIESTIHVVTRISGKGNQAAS

CC(NC(=O)CCl)c1cc2n(n1)CCCC2.Cl (stereo not given)
inactive: USP34 -0.00259 | USP36 0.028 | USP38 -0.215 | USP39 -0.149 | USP4 -0.121
